17 molecules from PubChem BioAssay can be followed below.

In assay [1] the target is Cell division control protein 42 homolog (Homo sapiens) (UniProt P60953). Nature of the assay: activated mutant Cdc42 GTP-binding inhibitors, dose response, biochemical, multiplex bead flow cytometry, Bodipy-FL-GTP (AID 1333;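 active = fitted half-maximal concentration within the tested dose range, moderate curve steepness, a statistically real signal drop, and little compound fluorescence or tag-binding interference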). A general note: In flow cytometry, cells or beads pass a laser one at a time.
The target is the same in assay [2]. Nature of the assay: wildtype Cdc42 GTP-binding inhibitors, dose response, biochemical, multiplex bead flow cytometry, Bodipy-FL-GTP (AID 1334;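 active = fitted half-maximal concentration within the tested range, moderate curve steepness, significant signal drop, and little compound fluorescence or bead-linkage interference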). The note with it: bead-based flow cytometry, Bodipy-FL-GTP binding to GST-Cdc42; at 100 µM (top of the series) unless noted.
Assay [3] addresses GTPase HRas (Homo sapiens) (UniProt P01112). Nature of the assay: inhibitors of GTP binding to wildtype Ras, dose response, biochemical, multiplex bead flow cytometry (AID 1335;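 active = fitted half-maximal concentration within 10 nM to 100 µM, steepness 0.5 to 2, significant signal drop, low assay interference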). The note with it: bead-based flow cytometry, Bodipy-GTP binding to GST-Ras; at 100 µM (top of the series) unless noted.
For assay [4], the system named is Ras-related protein Rab-7a (dog), GTP binding. Nature of the assay: Rab7 GTP binding inhibitors, potency, dose response, biochemical, wildtype, multiplex bead flow cytometry (AID 1336).
For assay [5], the target named is Ras-related C3 botulinum toxin substrate 1 (Homo sapiens) (UniProt P63000). Description: wildtype Rac1 GTP binding inhibitors, dose response, biochemical, multiplex bead flow cytometry (AID 1340;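 active = dose curve with midpoint inside tested range, moderate steepness, plateau gap beyond fit error, low compound glow and bead-link interference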). Particulars: GST-Rac1 beads, Bodipy-FL-GTP binding; at 100 µM (top of the series) unless noted.
For assay [6], the target named is GTPase HRas (Homo sapiens) (UniProt P01112). Nature of the assay: activated Ras mutant GTP binding inhibitors, dose response, biochemical, multiplex bead flow cytometry (AID 1341;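 active = dose-response curve with midpoint inside the tested range, moderate steepness, significant amplitude and little compound fluorescence or bead-attachment interference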;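 note: GST-tagged constitutively activated Ras mutant immobilized on beads and multiplexed with other GTPases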).

Structures are written as SMILES. For part of these data: Potency and affinity values are given separately. Active and inactive are the calls of the source. Unless noted, the rule behind the calls is not given here.

Chain of GTPase HRas (Homo sapiens) (P01112 whole entry, looked up): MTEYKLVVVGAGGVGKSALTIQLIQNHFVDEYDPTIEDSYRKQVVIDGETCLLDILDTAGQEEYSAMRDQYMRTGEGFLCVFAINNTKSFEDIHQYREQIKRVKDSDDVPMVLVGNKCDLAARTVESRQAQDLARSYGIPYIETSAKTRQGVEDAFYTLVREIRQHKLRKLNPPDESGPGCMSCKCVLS
Chain of Cell division control protein 42 homolog (Homo sapiens) (P60953 whole entry, looked up): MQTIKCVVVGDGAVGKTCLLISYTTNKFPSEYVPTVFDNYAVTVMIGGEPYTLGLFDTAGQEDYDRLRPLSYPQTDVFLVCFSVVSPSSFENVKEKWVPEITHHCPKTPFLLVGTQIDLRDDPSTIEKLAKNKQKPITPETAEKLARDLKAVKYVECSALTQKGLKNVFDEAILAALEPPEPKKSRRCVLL

As to `O=C1NC(=S)N/C1=C/c1cc([N+](=O)[O-])ccc1O`, the result in assay [1], in assay [4] and in assay [6] was inactive. In addition, the fluorescence, percent of control (lower = inhibition) in assay [2] was found to be 60.7%. For the same molecule, the GTP binding, percent of control in assay [3] worked out at 157% [at 33.3 µM]. In addition, in assay [5], the GTP binding signal, raw median fluorescence (lower = inhibition) (MCF (arbitrary fluorescence units)) was 185 [at 33.3 µM].
On to `CCN(CC)c1ccc(/C=C/C(=O)c2ccc(Br)cc2)cc1`, for which the molecule was called inactive in assay [1], in assay [4] and in assay [6]. The fluorescence, percent of control (lower = inhibition) in assay [2] amounted to 312%. This molecule also yielded a GTP binding, percent of control in assay [3] of 319%. Besides, the GTP binding signal, raw median fluorescence (lower = inhibition) (MCF (arbitrary fluorescence units)) in assay [5] was determined as 0.
In the case of `COc1cc(NC(=O)c2cccs2)c(OC)cc1NC(=O)CCC(=O)Nc1cccc2ncccc12`, the molecule was called inactive in assay [1], in assay [4] and in assay [6]. Moreover, in assay [2], the fluorescence, percent of control (lower = inhibition) turned out to be 32.3%. This molecule also had a GTP binding, percent of control in assay [3] of 72.4%. The molecule also showed a GTP binding signal, raw median fluorescence (lower = inhibition) (MCF (arbitrary fluorescence units)) in assay [5] of 144.
In the case of `COc1ccc(CNc2nc3c(c(=O)n(Cc4ccc(Br)cc4)c(=O)n3C)n2C)cc1`, the molecule was classed as inactive in assay [1], in assay [4] and in assay [6]. Also, the fluorescence, percent of control (lower = inhibition) in assay [2] came to 32%. In addition, the GTP binding, percent of control in assay [3] amounted to 83.8%. Further, the GTP binding signal, raw median fluorescence (lower = inhibition) (MCF (arbitrary fluorescence units)) in assay [5] came to 222.
As to `Cc1ccccc1COc1c(C)cccc1C(=O)O`, the call in assay [1], in assay [4] and in assay [6] was inactive. For the same molecule, in assay [2], the fluorescence, percent of control (lower = inhibition) came out at 59.9%. The same molecule came in with a GTP binding, percent of control in assay [3] of 209%. In assay [5], this molecule yielded a GTP binding signal, raw median fluorescence (lower = inhibition) (MCF (arbitrary fluorescence units)) of 56.3.
On to `COc1ccc(-n2cc(-c3ccccc3)c3c(=O)[nH]cnc32)cc1`, for which the call in assay [1], in assay [4] and in assay [6] was inactive. Further, in assay [2], the fluorescence, percent of control (lower = inhibition) came out at 39.1%. The molecule also displayed a GTP binding, percent of control in assay [3] of 84.4%. Moreover, in assay [5], the GTP binding signal, raw median fluorescence (lower = inhibition) (MCF (arbitrary fluorescence units)) came out at 327.
`O=C(O)C1CSC(CCc2ccccc2)N1` (configuration not stated): the call in assay [1], in assay [4] and in assay [6] was inactive. The fluorescence, percent of control (lower = inhibition) in assay [2] was determined as 98.5%. In assay [3], this molecule showed a GTP binding, percent of control of 125%. Also, the GTP binding signal, raw median fluorescence (lower = inhibition) (MCF (arbitrary fluorescence units)) in assay [5] is 87.7.
Take `Cc1nnc(SCC(=O)N2CCOCC2)c2ccccc12`: the molecule was classed as inactive in assay [1], in assay [4] and in assay [6]. For the same molecule, in assay [2], the fluorescence, percent of control (lower = inhibition) was found to be 49.3%. For the same molecule, in assay [3], the GTP binding, percent of control came to 61.1%. This molecule displayed a GTP binding signal, raw median fluorescence (lower = inhibition) (MCF (arbitrary fluorescence units)) in assay [5] of 192.
Turning to `COc1cc(/C=N\NC(=O)CNC(=O)C2COc3ccccc3O2)ccc1O` (configuration not stated), the molecule was called inactive in assay [1], in assay [4] and in assay [6]. The fluorescence, percent of control (lower = inhibition) in assay [2] worked out at 51.5%. This molecule registered a GTP binding, percent of control in assay [3] of 62.3%. In assay [5], this molecule had a GTP binding signal, raw median fluorescence (lower = inhibition) (MCF (arbitrary fluorescence units)) of 191.
Take `Cc1sc2ncnc(N/N=C/c3ccc(O)cc3)c2c1C`: the outcome in assay [1], in assay [4] and in assay [6] was inactive. Moreover, the fluorescence, percent of control (lower = inhibition) in assay [2] came to 27.2%. The molecule also gave a GTP binding, percent of control in assay [3] of 64.8%. The molecule further yielded a GTP binding signal, raw median fluorescence (lower = inhibition) (MCF (arbitrary fluorescence units)) in assay [5] of 312.
As for `Cn1ncc(C(N)=O)c1NC(=S)NC(=O)c1ccc(Br)o1`, the molecule was classed as inactive in assay [1], in assay [4] and in assay [6]. Besides, the fluorescence, percent of control (lower = inhibition) in assay [2] worked out at 36.5%. Moreover, the GTP binding, percent of control in assay [3] turned out to be 76.4%. This molecule registered a GTP binding signal, raw median fluorescence (lower = inhibition) (MCF (arbitrary fluorescence units)) in assay [5] of 170.
With `CN1CCc2nc3ccc(Cl)cc3c(-c3ccccc3Cl)c2C1`, the molecule was called inactive in assay [1], in assay [4] and in assay [6]. For the same molecule, the fluorescence, percent of control (lower = inhibition) in assay [2] stood at 37.3%. In assay [3], this molecule returned a GTP binding, percent of control of 81.8%. The molecule also had a GTP binding signal, raw median fluorescence (lower = inhibition) (MCF (arbitrary fluorescence units)) in assay [5] of 257.
In the case of `O=C(O)C1C2C=CC(C2)C1C(=O)N1CCOCC1` (configuration not stated), the molecule was classed as inactive in assay [1], in assay [4] and in assay [6]. Moreover, the fluorescence, percent of control (lower = inhibition) in assay [2] stood at 53.2%. The GTP binding, percent of control in assay [3] was found to be 66.4%. Further, in assay [5], the GTP binding signal, raw median fluorescence (lower = inhibition) (MCF (arbitrary fluorescence units)) was 216.
For `Cc1cc(N/N=C/c2ccc(O)cc2O)nc(-n2nc(C)cc2C)n1`, the outcome in assay [1], in assay [4] and in assay [6] was inactive. The fluorescence, percent of control (lower = inhibition) in assay [2] came out at 41%. Also, in assay [3], the GTP binding, percent of control stood at 53.3%. In assay [5], the GTP binding signal, raw median fluorescence (lower = inhibition) (MCF (arbitrary fluorescence units)) is 141.
Turning to `COc1cccc2cc(-c3ccnc(=S)[nH]3)oc12`, the result in assay [1], in assay [4] and in assay [6] was inactive. For the same molecule, the fluorescence, percent of control (lower = inhibition) in assay [2] stood at 33.3%. Further, in assay [3], the GTP binding, percent of control turned out to be 70.7%. The molecule also displayed a GTP binding signal, raw median fluorescence (lower = inhibition) (MCF (arbitrary fluorescence units)) in assay [5] of 140.
For the molecule `CC(SC(=S)N(C)Cc1cccs1)C(=O)O` (configuration not stated), the outcome in assay [1], in assay [4] and in assay [6] was inactive. Further, the fluorescence, percent of control (lower = inhibition) in assay [2] is 83.3%. For the same molecule, the GTP binding, percent of control in assay [3] stood at 79.5%. The GTP binding signal, raw median fluorescence (lower = inhibition) (MCF (arbitrary fluorescence units)) in assay [5] is 312.
As to `O=c1n(Cc2ccc(Cl)cc2)c2sc3c(c2c2ncnn12)CCCC3`, the molecule was classed as inactive in assay [1], in assay [4] and in assay [6]. The fluorescence, percent of control (lower = inhibition) in assay [2] stood at 78.9%. In assay [3], this molecule registered a GTP binding, percent of control of 126%. In assay [5], this molecule had a GTP binding signal, raw median fluorescence (lower = inhibition) (MCF (arbitrary fluorescence units)) of 146.
